# Among all 1,200 compounds or so, about 290 (24%) were called active. Not shown: some 3% with an inconclusive outcome.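 How the source made its calls: active means compounds lowering cell viability signal with fitted half-maximal concentration at most ten times their highest tested concentration; inconclusive means flat fit with 30 to 70% signal loss, or poor fit; inactive means the rest.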 Not all results are given here. Where a call stands in place of a potency, no number is given. Potency and affinity values are given separately.
# Experiment: HEK293T cell viability reduction, dose response, cytotoxicity control for LMP1 NF-kB inhibitor project, CellTiter-Glo luminescence, cherry-picks (AID 504861)
# Conditions: CellTiter-Glo ATP luminescence, 48 h; series mostly up to 26 µM
row,SMILES,outcome
1,CC(=O)O[C@]1(C(C)=O)CC[C@H]2[C@@H]3C=C(C)C4=CC(=O)CC[C@@H]4[C@H]3CC[C@@]21C,inactive
2,Cc1ccc(-c2cc(C(=O)N/N=C/C=C/c3ccco3)c3ccccc3n2)cc1C,inactive
3,Cc1ccc(C(=O)NCC(=O)N(C)Cc2cccc(F)c2)s1,inactive
4,Cn1cccc1/C=N/n1c(-c2ccc(Cl)cc2Cl)n[nH]c1=S,inactive
5,O=C(Nc1cccc(C(=O)O)c1)Nc1ccccc1Cl,inactive
6,CCn1nnc2cc(C(=O)NCCc3ccccc3F)ccc21,inactive
7,O=C(NCCc1cn2ccccc2n1)C1CCCCC1,inactive
8,Cc1ccc(C)c(Cn2c(O)c(N=NC(=S)Nc3ccccc3F)c3ccccc32)c1,inactive
9,N#CC1=C(N)C(C#N)(C#N)C(c2cccnc2)C2CC(c3ccccc3)CC=C12 (stereo not drawn),inactive
10,Cc1nc(C)n(C(C)CNC(=O)c2ccco2)n1 (stereo not drawn),inactive
11,O=C(O)c1ccccc1Nc1cccc(OCc2ccc3ccccc3n2)c1,inactive
12,CCCC(=O)NCCCc1nc2ccccc2n1C,inactive
13,O=C(O)c1cc(=O)c2c(OCC(O)COc3cccc4oc(C(=O)O)cc(=O)c34)cccc2o1,inactive
14,COc1ccc(-n2c(C)c([N+](=O)[O-])c3ccc(O)c(CN(C)C)c32)cc1,inactive
15,COc1ccc(Cl)cc1NC(=O)CN(C)S(=O)(=O)c1cccs1,inactive
16,OCCN(CCO)CC(O)COCCC12CC3CC(CC(C3)C1)C2 (stereo not drawn),inactive
17,O=C(Nc1ccc2c(c1)nc1n2CCSC1)c1ccco1,inactive
18,CCn1c(/C=C/c2ccc([N+](=O)[O-])o2)nc2ccccc2c1=O,inactive
19,Cc1ccc(/C=C/c2nc3ccccc3c(=O)[nH]2)cc1,inactive
20,COc1ccccc1-c1ccccc1C1=CC(=O)CC(C)(C)C1=O,inactive
21,COc1ccc(/C=C2\N=C(C)OC2=O)cc1[N+](=O)[O-],inactive
22,Brc1cccc(-c2cnco2)c1,inactive

row,SMILES,outcome
1,O=c1[nH]c(=O)n([C@H]2C[C@H](O)[C@@H](CO)O2)cc1C(F)(F)F,inactive
2,O=c1c2c(nc3c(-c4cccc(Br)c4)c[nH]n13)CCCC2,inactive
3,CC(C)C(=O)Nc1ccc(C(=O)N/N=C/c2cc(Br)cc(Br)c2O)cc1,inactive
4,Clc1ccc(-c2cn3nc4c(nc3n2)CCCC4)cc1,inactive
5,COc1ccc(NC(=O)C2CCCN(S(=O)(=O)c3cccc4nonc34)C2)c(OC)c1 (stereo not drawn),inactive
6,CC(=O)Nc1ccc(C=NNc2nnc(NN=Cc3ccc(NC(C)=O)cc3)c3ccccc23)cc1,inactive
7,COc1ccc(N2C(=O)CC(Sc3nnc(-c4ccccc4)o3)C2=O)cc1 (stereo not drawn),inactive
8,Cc1cccc(NC(=O)Nc2c(C)n(C)n(-c3ccccc3)c2=O)c1C,inactive
9,Cc1c(C=O)c2ccccn2c1C(=O)c1ccccc1Cl,inactive
10,COC(=O)c1ccc2nc(-c3ccc4c(c3)OCO4)cn2c1,inactive
11,Clc1ccc2nc(-c3ccc4c(c3)OCO4)cn2c1,inactive
12,Cc1c(/C(O)=C2/C(=O)C(=O)N(CCN3CCOCC3)C2c2ccccn2)cnn1-c1ccccc1 (stereo not drawn),inactive
13,CCc1cc(=O)oc2c(CNCc3c(F)cccc3Cl)c(O)ccc12,inactive
14,COc1ccccc1C(=O)NC(=O)CSc1nnc(N)s1,inactive
15,CS(=O)(=O)c1ccc(Sc2nc3ccccc3s2)c([N+](=O)[O-])c1,inactive
16,COc1ccc(-c2nc(CS(=O)CC(=O)NCc3ccc(Cl)cc3)c(C)o2)cc1 (stereo not drawn),inactive
17,COc1ccc(S(=O)(=O)NCCc2csc(-c3cccnc3)n2)cc1,inactive
18,Cc1cccc(Cn2cc(SCC(=O)Nc3nccs3)c3ccccc32)c1,inactive
19,O=C1/C(=C/c2cccnc2)SC(=S)N1Cc1ccco1,inactive
20,CCOc1ccc(-c2nc(CSCC(=O)NCc3ccco3)c(C)o2)cc1,inactive
21,CCOC(=O)c1ccc(NC(=S)N2CCSC2c2ccc(OC)cc2)cc1 (stereo not drawn),inactive
22,Cc1ccc(/C=C/C(=O)C2C(=O)c3ccccc3C2=O)cc1,inactive

row,SMILES,outcome
1,Cc1ccc(C(=O)NCCc2cccs2)cc1,inactive
2,Cc1cc(C)n(C2CCCCC2OC(=O)c2ccccc2F)n1 (stereo not drawn),inactive
3,CNC(=S)Nc1ccc2nc(C)c(C)nc2c1,inactive
4,Cc1cc(=O)[nH]c(N=N/C(=N/Nc2ccccc2C)c2ccccc2)n1,inactive
5,O=C(Nc1ccc(Br)cc1)C1CC(O)CN1C(=O)OCc1ccccc1 (stereo not drawn),inactive
6,O=C(O)CCc1nc(-c2ccc(Cl)cc2)no1,inactive
7,Cn1c(-c2ccccc2)cnc1SCC(=O)N1CCCCC1,inactive
8,O=C(N/N=C/c1cccnc1)c1cc(-c2cccs2)nc2ccccc12,inactive
9,NC(=O)c1sc2nc3c(c(-c4cccs4)c2c1N)CCCCC3,inactive
10,O=C(CN1C(=O)c2ccccc2C1=O)NNC1=NS(=O)(=O)c2ccccc21,inactive
11,COc1ccc(-n2nc(C(=O)c3cccs3)cc(-c3nc4ccccc4[nH]3)c2=N)cc1,inactive
12,O=C(Nc1nnc(N2CCCCCC2)s1)c1cc(-c2ccc(Br)cc2)on1,inactive
13,Cc1ccccc1N(C(=O)c1snc(C(N)=O)c1N)C(C(=O)NC1CCCCC1)c1ccc(O)cc1 (stereo not drawn),inactive
14,Cc1cc(NC(=O)c2ccc3c(c2)OCCO3)no1,inactive
15,CSc1nc2cc3c(cc2n1C(=O)c1ccc(C)cc1)OCCO3,inactive
16,C/C(=N\Nc1ccc(C(F)(F)F)cc1[N+](=O)[O-])C(C)C,inactive
17,Nc1ccccc1SC1CC(=O)N(c2ccccc2Cl)C1=O (stereo not drawn),inactive
18,Cc1cccc(Nc2nc(Cl)ncc2F)c1C,inactive
19,Cc1ccnc(SCCn2c(N3CCN(c4ccccc4)CC3)nc3c2c(=O)[nH]c(=O)n3C)n1,inactive
20,O=C(NCCCN1CCCCC1)c1ccc2c(c1)NC(=O)c1ccccc1S2,inactive
21,COc1ccc(-c2cc3nc(-c4ccccc4)cc(N4CCCC(O)C4)n3n2)cc1 (stereo not drawn),inactive
22,O=C(N/C(=C/c1ccc(Br)cc1)C(=O)N1CCOCC1)c1ccc(Br)o1,inactive

row,SMILES,outcome
1,COc1cccc(-c2nc(NCc3ccccc3)c3ccccc3n2)c1O,inactive
2,O=C(NCCc1ccccc1)c1ccc2nccnc2c1,inactive
3,O=C(Nc1ccc(Cl)c(Cl)c1)Nc1nc(-c2ccccc2)cs1,inactive
4,CCc1ccccc1N(CC(=O)NCc1ccco1)C(=O)c1snc(C(N)=O)c1N,inactive
5,CCn1c2ccccc2c2cc(NC(=O)c3ccccc3-c3ccccc3C(=O)O)ccc21,inactive
6,CCN(CC)Cc1cc(Nc2ccnc3cc(Cl)ccc23)ccc1O,inactive
7,O=S(=O)(c1ccc2c(c1)C(=NO)c1cc(S(=O)(=O)N3CCCCC3)ccc1-2)N1CCCCC1,inactive
8,Nc1nc(N)nc(-c2cc(Cl)ccc2Cl)n1,inactive
9,CCCc1cc(=O)c2c(O)ccc(OC)c2o1,inactive
10,CC1CCC(NC(=O)CC2Oc3ccccc3NC2=O)CC1 (stereo not drawn),inactive
11,O=S(=O)(c1ccccc1)N1CCN(c2cc(-c3ccccc3)nc3ncnn23)CC1,inactive
12,COc1ccccc1NC(=O)C(=O)N/N=C(\C)CC(=O)Nc1ccccc1C(F)(F)F,inactive
13,Cn1cccc1CC(=O)NNC(=S)Nc1ccccc1Cl,inactive
14,CC(C)(C)n1nc(-c2ccc(F)cc2)c2c(N)ncnc21,inactive
15,CCc1nnc(NC(=O)c2cc(S(=O)(=O)N3CCN(CC)CC3)ccc2Cl)s1,inactive
16,COc1ccc(CCC(=O)Nc2ccc(C)c([N+](=O)[O-])c2)cc1,inactive
17,CN(C)S(=O)(=O)c1cccc(NC(=O)c2n[nH]c(=O)c3ccccc23)c1,inactive
18,CCc1ccc(-c2nnn(CCC(=O)OC)n2)cc1,inactive
19,Oc1cccc(/C=N/NC(=S)NCCN2CCOCC2)c1O,inactive
20,Cc1ccc(C(=O)Nc2cccc(C(=O)N/N=C/c3ccccc3F)c2)cc1,inactive
21,COc1ccccc1C1(CC(=O)O)CCOC(C)(C)C1 (stereo not drawn),inactive
22,CCCN1C(=O)C2(SC(NC(C)=O)=NN2C(C)=O)c2cc(C)cc(C)c21 (stereo not drawn),inactive

row,SMILES,outcome
1,COc1ccc(OC)c2c1sc(=NC(=O)c1ccco1)n2C,inactive
2,Cc1ccc(NC(=S)Nc2cccc(S(=O)(=O)Nc3c(C)n(C)n(-c4ccccc4)c3=O)c2)cc1,inactive
3,Cc1ccc(C)c(S(=O)(=O)N2CCN(C(=O)c3ccc(C)s3)CC2)c1,inactive
4,O=C(Cn1ccc(C(F)(F)F)n1)Nc1cccc(S(=O)(=O)N2CCCCC2)c1,inactive
5,Cc1ccc(S(=O)(=O)N[C@H](C(=O)N2CCC(C(=O)N[C@@H](CC(=O)O)C(=O)O)CC2)C(C)C)cc1,inactive
6,C=CCn1c(C)c(C(C)=O)c(N2CCN(C(c3ccccc3)c3ccccc3)CC2)nc1=S,inactive
7,COc1ccccc1OCc1ccc(C(=O)c2ccccc2)cc1,inactive
8,COC(=O)c1ccc(COc2ccccc2/C=C/C(=O)c2ccc(OCC(=O)O)cc2)cc1,inactive
9,COc1cccc(C(=O)N2CCN(c3nc4cc(C)cc(C)c4cc3C#N)CC2)c1,inactive
10,Cc1ccc(N2CCN(C3=NC(=O)/C(=C\c4cn[nH]c4-c4ccccc4)S3)CC2)cc1,inactive
11,Cc1cnc(NC(=O)c2ccc(OCC3CCCO3)cc2)s1 (stereo not drawn),inactive
12,O=C(CSc1nnc(NC(=O)c2ccc3c(c2)OCO3)s1)NCc1ccco1,inactive
13,COc1ccc(C(=O)N(CN2CCCC2=O)c2cc(C)on2)cc1OC,inactive
14,COc1ccc(/C=C\C(=O)NCc2ccc3c(c2)cc(C)n3C)cc1OC,inactive
15,O=C(C[n+]1ccccc1)N/N=C/c1ccc(O)cc1,inactive
16,CCCCNC(=S)Nc1ccc([N+](=O)[O-])cc1,inactive
17,O=C(CCN1CCC(c2ccccc2)C1)c1ccc2c(c1)OCCO2 (stereo not drawn),inactive
18,CC(=O)Nc1ccc(OCCCNC(=O)c2c(-c3ccccc3)noc2C)cc1,inactive
19,CC(C)c1ccc(OCc2cccc(C(=O)N/N=C/c3cccnc3)c2)cc1,inactive
20,O=C(CCc1ccccc1Cl)N1CCN(S(=O)(=O)c2ccccc2)CC1,inactive
